Compound activity (PubChem BioAssay)
HCMV antiviral: inhibitors of human cytomegalovirus; HFF cells, HCMV-luciferase reporter, 72 h; stronger effect = lower value; activity change, negative = inhibition, % at 57.5 µM; 410,000 tested, 4.5% active; AID 1259415; in the data active = activity change below about -60%; inconclusive = no clear call, values can overlap the other calls; inactive = above about -39%
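Two compound doses tested in HFFs infected with HCMV-luciferase, MOI 1 PFU/cell, 72 h at 37C. Lysate luminescence read with OneGlo; data normalized against buffer-only and 10uM Salinomycin inhibitor controls.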
Marburg entry inh: Marburg virus entry inhibition; Marburg virus pseudotyped entry inhibition, cell reporter; Potency, µM (doses to about 37.8 µM), inactives show at the top dose activity change, negative = inhibition, usual class: inhibitors; 300,000 tested, 1.8% active; calls by dose curve; tested in HEK293 cells; also: potency is read from the fitted curve at half-maximal effect
VACV mCherry inh: vaccinia inhibition (mCherry reporter); AID 720579; Vaccinia virus mCherry reporter infection, fluorescence; 310,000 tested, 0.63% active; Potency, µM (doses to about 36.5 µM), without a hit: top-dose activity change, negative = inhibition, actives largely listed as inhibitors; calls by dose curve; tested in A549 cells; also: potency is read from the fitted curve at half-maximal effect; nearly all actives have a fitted effect of over 35% in size
LASV entry inh: Lassa virus entry inhibition; Lassa virus pseudotype entry inhibition, cell reporter; Potency, µM (titrated, usually from 37.9 µM), for inactives: at the highest dose activity change, negative = inhibition, hits mostly inhibitors; 300,000 tested, 1.2% active; AID 540256; calls by dose curve; tested in HEK293 cells; also: potency is read from the fitted curve at half-maximal effect; nearly all actives have a fitted effect of over 50% in size
VACV Venus inh: inhibitors of vaccinia virus (Venus reporter) | AID 720580 | Vaccinia virus Venus reporter expression, fluorescence | Potency, µM (top dose mostly 36.5 µM), for the others: top-dose activity change, negative = inhibition, actives largely listed as inhibitors | 330,000 tested, 0.46% active; calls by dose curve; tested in A549 cells; also: potency is read from the fitted curve at half-maximal effect; nearly all actives have a fitted effect of over 30% in size
HCV inh: blocks hepatitis C virus; Huh7.5.1 HCVcc-Cre infection, luciferase reporter, 44 h; Potency, µM (top dose mostly 41.8 µM), without a hit: at the top dose activity change, negative = inhibition, actives largely listed as inhibitors; 340,000 tested, 3.4% active; active = well fitted inhibition curve with a large enough effect; inconclusive = small, poorly fitted or top-dose-only effect, or another doubt; inactive = no such curve, though single readings can be large or run the other way; also: potency is read from the fitted curve at half-maximal effect
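After 44 h co-culture of compound, cells and HCVcc-Cre (~0.5 moi), substrate is added for 15 min at room temperature and luciferase measured over 15 sec. Cells were seeded at 1,000/well and pre-cultured 4 h.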
* marks the source's active call; other numbers are inactive results; i = inactive; ? = inconclusive; · = not tested or not shown; [ ] = another dose, or the depositor's remark. The list is not random: actives were taken first. Their share in the collection is about 7.8%. % is scaled to controls: 0 for no effect and ±100 for the full control effect.

SMILES	HCMV antiviral	Marburg entry inh	VACV mCherry inh	LASV entry inh	VACV Venus inh	HCV inh
CCOC(=O)c1nc(Nc2ccccc2)c2ccccc2n1	-16	4%	·	1%	·	?
CCN(CC)S(=O)(=O)c1ccc(NC(=O)CCc2c(C)nc3cc(-c4ccc(Cl)cc4)nn3c2C)cc1	-76*	?	-2%	?	-28%	·
Cc1cc(NC(=O)NC(=O)c2ccccc2NC(=O)CN(C)C)ccc1Oc1ncc(Br)cn1	-24	?	-14%	?	-30%	?
CC(=O)NC(c1ccccc1)c1cc([N+](=O)[O-])c2cccnc2c1O (centres undefined)	25	?	?	?	?	?
COCCNC(=O)c1ccc2nc(CCc3ccccc3)oc2c1	48	·	-7%[7.34 µM]	?	-11%[7.34 µM]	·
Cc1ccc2c(Sc3ccc(Cl)cc3)c(C(=O)N3CCCCC3)[nH]c2c1	9	?	-16%	-4%[46.1 µM]	-4%	·
CCC(=O)Nc1cccc(-c2cn3c(C)csc3n2)c1	-1	·	-9%	-6%[46.1 µM]	-8%	·
Cc1ccsc1C(=O)NN=C1CCCCCC1	-99*	·	·	·	·	6%
Cc1ccc(-c2cn3c(n2)sc2cc(C(=O)NCCCN4CCCCCC4)ccc23)cc1	·	·	?	14%[46.1 µM]	?	·
CCC(C)(C)NC(=O)C(c1ccc(OC)cc1)N(Cc1ccccc1)C(=O)CCC(=O)Nc1cc(C)on1 (centres undefined)	-26	?	-8%	2%[46.1 µM]	9%	-11%
NC(=O)C[C@@H](N)C(=O)O	·	·	-19%	·	-16%	·
Cc1noc(C)c1NC(=O)N(C)C[C@@H]1Oc2ccc(NS(=O)(=O)c3c(C)noc3C)cc2C(=O)N([C@H](C)CO)C[C@H]1C	-36	·	i	·	2%	3.2µM*
CC(=O)N1CCC[C@H]1C(=O)NCC1Cc2cc(-c3cccc(OC(F)(F)F)c3)ccc2O1 (some centres undefined)	·	·	-1%	·	-25%	·
CCN(CC)P(=O)(Nc1ccc(C)cc1Br)c1ccc(N(C)C)cc1NC(=O)c1ccco1 (centres undefined)	-78*	11µM*	-13%	·	-2%	?
COc1ccc(C(=O)/C=C/c2cn(CC(O)CN3CCOCC3)c3ccccc23)cc1 (centres undefined)	·	?	-18%	-18%	-27%	?
CCc1ccc(CN(C)C(=O)CCc2nc3ccccc3n(-c3ccc(OC)cc3)c2=O)cc1	-68*	10µM*	?	14µM*	?	?
CCN(CCCNS(=O)(=O)c1cc(-c2cc(C)no2)ccc1C)Cc1ccccc1	?	·	·	·	·	13µM*
O=C1Nc2ccccc2/C1=C/c1nc2ccccc2c(=O)n1-c1ccc(O)cc1	?	?	-29%	?	-26%	?
Cc1cccc2nc(COc3ccc(Cl)c4cccnc34)cn12	-80*	-4%[46.1 µM]	-5%	?	-22%	?
O=S(=O)(Oc1ccccc1N1CCCCC1)c1ccccc1	-61*	?	-14%	-3%[46.1 µM]	-10%	-12%
CCOC(CNCc1cc(C)c2[nH]c3ccccc3c2c1C)OCC	?	?	?	?	?	1.8µM*
Cc1ccc(C)c(N2CCN(CCCNC(=O)Cn3cccc3C(=O)c3ccccc3C)CC2)c1	-94*	?	?	?	?	11µM*
CCc1ccc2c(c1)NC(c1cccnc1)=NC(c1ccc(C(C)(C)C)cc1)=N2	-23	?	?	?	-25%	·
CCCc1nnc(NC(=O)Cc2coc3ccc(C(C)C)cc23)s1	20	?	-10%	?	-4%	·
O=C(CSc1nc(-c2ccco2)cc(C(F)(F)F)n1)Nc1ccc(C(=O)N2CCOCC2)cc1	-8	?	·	-11%	-23%	10µM*
SMILES	HCMV antiviral	Marburg entry inh	VACV mCherry inh	LASV entry inh	VACV Venus inh	HCV inh
CCC[C@@H]1Cc2c(sc3nc(SC)nc(N)c23)CO1	·	0%[46.1 µM]	·	·	·	·
C/C(=N\Nc1cc(N2CCCCC2)nc(C)n1)c1ccc(Br)cc1	-67*	·	·	·	·	11µM*
CN1C[C@H](C(=O)N[C@]2(C)O[C@@]3(O)[C@@H]4CCCN4C(=O)[C@H](Cc4ccccc4)N3C2=O)C[C@@H]2c3cccc4[nH]cc(c34)C[C@H]21	·	1.1µM*	·	?	·	·
Cc1ccc(C(=O)/C=C/c2cc(C#N)n(C)c2C)cc1	-85*	-5%[46.1 µM]	-6%	1%	-19%	-6%
O=C(N/N=C/c1ccc(-c2ccccc2[N+](=O)[O-])o1)[C@H]1C[C@@H]1c1ccccc1	?	?	i	0.82µM*	6%	?
CC(=O)c1ccc(OCc2cc(C(=O)N3CCC(c4ccncc4)CC3)no2)cc1	-81*	·	·	·	·	?
NC(=O)[C@@H]1CC2(CC(c3cccc(NC(=O)COc4ccc(Cl)cc4)c3)=NO2)CN1C(=O)COc1ccc(Cl)cc1 (some centres undefined)	-18	·	?	·	?	10µM*
CCc1nn(CC(=O)NC(C)CC)c(=O)c2cc3c(OC)cccc3n12 (centres undefined)	-24	1%[46.1 µM]	-5%	·	-9%	·
O=C(O)CSCC(=O)N1CCN(c2ccnc3cc(Cl)ccc23)CC1	·	·	·	·	·	-10%
